Sampled rows, rich in hits. Any-hit rate of the full collection: about 4.6%.
D1 potentiator: Potentiators of Human D1 Dopamine Receptor: qHTS; D(1A) dopamine receptor (Homo sapiens), P21728; potentiation, % at 10 µM; HEK293 TREx D1 cells, calcium flux, dopamine EC20 potentiation; 0.036% of 360,000 active; in the data active = potentiation above about 30%
D1 antagonist: Antagonist of Human D 1 Dopamine Receptor: qHTS; 3.2% of 360,000 active; HEK293 TREx D1 cells, calcium flux, dopamine EC80; stronger effect = lower value; D(1A) dopamine receptor (Homo sapiens), P21728; AID 504652, 2011; activity change, negative = inhibition, % at 10 µM; in the data active = activity change below about -30%
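Compound effects on dopamine-evoked calcium signalling were measured in tetracycline-induced HEK293 Trex D1 cells. Dopamine at EC80 followed a 180 s compound pre-read, and fluorescence was tracked kinetically for 180 s more.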
D1 ag: Allosteric Agonists of the Human D1 Dopamine Receptor: qHTS. HEK293 T-REx D1 cells, calcium flux, agonist mode. D(1A) dopamine receptor (Homo sapiens), P21728. 1% of 360,000 active. activation, % at 2 µM
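Tetracycline-induced HEK293 TREx D1 cells, force-coupled to calcium signalling, were dye-loaded with a no-wash calcium kit. Compound was pin-added after a 10 s baseline. Fluorescence was read kinetically at 1 cycle/s for 180 s, with calcium rises flagged as agonism.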
TRHR agonist: qHTS for Small Molecule Agonists and Allosteric Enhancers of Human TRH Receptor: Primary Screen for Agonists; Thyrotropin-releasing hormone receptor (Homo sapiens), P34981; activation, % at 2 µM; TRHR cells, calcium flux fluo-8, FDSS agonist mode; 0.18% of 360,000 active
Target sequence (P34981 whole entry, looked up): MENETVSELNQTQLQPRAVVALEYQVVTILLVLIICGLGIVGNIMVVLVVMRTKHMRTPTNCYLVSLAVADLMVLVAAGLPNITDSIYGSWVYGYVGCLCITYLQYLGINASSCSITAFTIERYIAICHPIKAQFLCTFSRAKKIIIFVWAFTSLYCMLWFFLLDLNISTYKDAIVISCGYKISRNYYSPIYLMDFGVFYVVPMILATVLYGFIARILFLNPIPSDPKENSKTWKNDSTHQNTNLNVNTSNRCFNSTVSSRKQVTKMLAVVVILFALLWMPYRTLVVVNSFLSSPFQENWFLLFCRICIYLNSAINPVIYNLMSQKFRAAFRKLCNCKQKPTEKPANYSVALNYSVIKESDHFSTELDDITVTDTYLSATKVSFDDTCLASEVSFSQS
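In this calcium-flux screen, cells bearing human TRHR are dye-loaded with fluo-8, baselined for 10 cycles, then exposed to library compounds; positive kinetic calcium responses during the agonist phase mark hits, with TRH as control.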
TRHR PAM: qHTS for Small Molecule Agonists and Allosteric Enhancers of Human TRH Receptor: Primary Screen for Enhancers; TRHR cells, fluo-8 calcium fluorescence, EC20 TRH enhancement; enhancement, % at 2 µM; 0.66% of 360,000 active; AID 493056, 2011; in the data active = enhancement above about 30%
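TRHR-expressing cells loaded with fluo-8 calcium dye were read kinetically (ex 480/em 530) during compound addition, then stimulated with an EC20 of TRH (10 nM final). Enhancement of the Gq-mediated intracellular calcium response was scored.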
Epigenetic derep: Quantitative High-Throughput Screen for Regulators of Epigenetic Control; murine LDR cells, GFP reporter derepression, 30 h; Potency, µM (top dose mostly 53.9 µM), actives largely listed as activators; AID 1865, 2009; 0.2% of 280,000 active; active = well fitted activation curve with a large enough effect; also: nearly all actives have a fitted effect of over 60% in size
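Murine LDR cells bearing a silenced CMV-driven GFP reporter were exposed to compound for 30 h at 37 C. After PBS washes, GFP-positive cells (20-120 um objects) counted by laser-scanning microplate cytometry.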
Numbers stand for hits; 0 = inactive; ? = inconclusive; - = not tested or not shown; [ ] = remark or other dose. Rule as the data show it, unless noted: active = activation above about 30%; inactive = the rest.

SMILES	D1 potentiator	D1 antagonist	D1 ag	TRHR agonist	TRHR PAM	Epigenetic derep
Cc1ccc(S(=O)(=O)N2CCOCC2)cc1C(=O)OCCOc1cccc(Cl)c1	0	0	31	0	0	-
C=CCOC(=O)N[C@H](/C(C(=O)OC)=C(\C)NCc1ccccc1)c1ccc(C)cc1	-	-	-	-	-	0
COc1ccccc1N1CCN(S(=O)(=O)c2ccc3c(c2)n(C)c(=O)n3C)CC1	0	-47	0	0	0	0
COc1ccccc1NC(=O)c1ccccc1NS(=O)(=O)c1cccs1	0	0	0	0	0	0
CC(C)=CCC/C(C)=C/CO/N=C1/C[C@@H](O)[C@@H](O)[C@@H]2[C@@H]3C(=O)N(c4cccc(Oc5ccccc5)c4)C(=O)[C@H]3CC[C@@H]12	-	-	-	-	-	0[10.1 µM]
Cc1cccc(C(=O)NC(=S)Nc2ccccc2C(=O)O)c1	0	0	0	0	0	0
C=CCNC(=O)CN(c1ccc(F)cc1)S(=O)(=O)c1ccc(OC)cc1	0	-48.9	0	0	0	0
O=C(Nc1nc(-c2ccccn2)cs1)c1ccc(Cl)s1	0	0	0	0	0	22.4µM
Cc1cccc(N(CC(=O)NCCSCc2cccc(Cl)c2)S(=O)(=O)c2ccccc2)c1C	0	0	30.9	0	0	0
COc1ccc(CC(=O)Nc2cc(S(=O)(=O)N3CCCCC3)ccc2C)cc1	0	0	0	0	0	-
Cc1ccc(C(=O)N2CCN(c3ccc(F)cc3)CC2)cc1NC(=O)c1nsc2ccccc12	0	0	0	0	0	?
CCc1ccc(NC(=S)NC2CCN(Cc3ccccc3)CC2)cc1	0	-81.4	34.1	0	0	?
COc1ccc(C(=O)C2CCN(C(=S)NCCc3ccc(OC)c(OC)c3)CC2)cc1	0	0	0	0	0	0
CC1CCCCN1S(=O)(=O)c1ccc(C(=O)N2CCOCC2)cc1 (centres undefined)	0	0	0	0	33	-
COc1cc(/C=C2/CC/C(=C/c3ccc(O)c(OC)c3)C2=O)ccc1O	0	0	78	0	0	25µM
Cc1ccc(-c2ccc(/C=C(\C#N)C(=O)Nc3cc(C)nn3-c3ccccc3)o2)cc1	0	0	60.7	0	0	?
COC(=O)c1ccc(Cl)cc1NC(=O)N1CC=C(c2c[nH]c3ccccc23)CC1	0	0	0	0	0	28.2µM
COc1ccc(-c2nc3ccccc3s2)cc1NC(=O)c1cccc(F)c1	0	-30.1	0	0	0	0
Cc1ccc(S(=O)(=O)NC(C)C(=O)OCC(=O)N(C)c2ccccc2)cc1 (centres undefined)	0	-31.3	0	0	0	-
COc1cc(CNC23CC4CC(CC(C4)C2)C3)ccc1OCc1ccccc1	0	-40	85	0	0	0
S=C(Nc1ccccc1)Nc1ccc(OCc2ccc(Cl)cc2Cl)cc1	0	0	0	0	0	0
Cc1n[nH]c(C)c1S(=O)(=O)N1CCCC(C(=O)N2CCN(c3ccc(Cl)cc3)CC2)C1 (centres undefined)	0	-48	0	0	0	0
CN(C)CCNc1nc2sc3c(c2c(=O)n1-c1ccc(F)cc1)CCCCC3	0	0	0	0	0	0
CCOc1ccc(CONS(=O)(=O)c2ccc(NC(C)=O)cc2)cc1Cl	0	0	68.5	0	0	0
O=S(=O)(Cc1cc(Oc2ccccc2)nc(-c2ccccc2)n1)c1ccccc1	0	-33	0	0	0	0
SMILES	D1 potentiator	D1 antagonist	D1 ag	TRHR agonist	TRHR PAM	Epigenetic derep
CCOC(=O)c1c(C)c(-c2ccccc2)n(CC(=O)NC2CCCCC2)c1C	0	0	0	0	0	0
O=C(NC1CCCCC1)C(c1ccccc1)N(Cc1ccco1)C(=O)c1csnn1 (centres undefined)	0	0	0	0	0	-
O=C(Nc1ccc(S(=O)(=O)N2CCOCC2)cc1)C1CCCCC1	43	0	0	0	0	0
O=C(Nc1ccc2oc(-c3ccncc3)nc2c1)c1ccccc1Cl	0	-71.4	0	0	0	0
Cc1cc(C)nc(NS(=O)(=O)c2ccc(NC(=O)COc3ccc(Cl)cc3C)cc2)n1	0	-48.6	0	0	0	0
Cc1cccc(N2CCN(C(=O)c3oc(=O)c4ccccc4c3-c3ccccc3)CC2C)c1 (centres undefined)	0	0	0	0	0	0
Cc1cccc(NC(=S)NC(=O)/C=C/c2ccco2)c1	0	0	0	0	0	0
S=C(Nc1ccccc1)NC1CCN(Cc2ccccc2)CC1	0	0	0	0	0	0
CC1Cc2cc(S(=O)(=O)NCCc3ccccc3)ccc2N1C(=O)C1CC1 (centres undefined)	0	0	0	0	0	-
COc1ccc(C(=O)n2nc(-c3ccccc3)nc2N)cc1OC	0	-34	0	0	0	0
CCOc1ccc(Cn2nnc(C(=O)NCCc3ccccc3)c2N)cc1	-	0	0	0	0	0
O=C(CSc1ncnc2sc3c(c12)CCCC3)c1ccccc1	0	0	0	0	0	0
Cc1nn(-c2ccccc2)c(Cl)c1/C=N/NC(N)=O	0	-31.5	0	0	0	0
COc1ccc(/C(O)=C2/C(=O)C(=O)N(CCCN3CCOCC3)C2c2ccc(C)cc2)cc1 (centres undefined)	0	0	0	0	0	-
Cc1ccnc(NS(=O)(=O)c2ccc(NC(=O)Cc3ccccc3)cc2)n1	0	0	0	0	0	0
CCc1noc(C)c1C(=O)N1CCN(S(=O)(=O)c2ccc(Br)cc2)CC1	0	-71.5	0	0	0	-
COc1ccc(CCNC(=O)C(=O)NCC2OCCN2S(=O)(=O)c2ccc(OC)cc2)cc1 (centres undefined)	0	-35	0	0	0	-
Cc1cccc(Nc2ncnc(N)n2)c1	0	-33	0	0	0	0
CC1CCc2sc(C(=O)Nc3ccc(N4CCOCC4)cc3)cc2C1 (centres undefined)	0	0	0	0	0	0
O=c1[nH]c2ccc([N+](=O)[O-])cc2nc1/C=C(\O)c1ccccc1	0	0	0	0	0	6.3µM
O=C(COC(=O)c1ccncc1)NC(=O)C1CCCCC1	0	-36.5	0	0	0	0
Cc1cc(Cl)ccc1OCCSc1nnc(-c2cccs2)o1	0	0	0	0	0	0
O=C(N/C(=C/c1cccnc1)C(=O)N1CCCCCC1)c1cccc(Br)c1	0	-39	0	0	0	-
O=C1/C(=C/c2ccc(N3CCCC3)cc2)NC(=S)N1C1CC1	0	0	204.7	91.4	0	17.8µM
CC(C(=O)Nc1ncc([N+](=O)[O-])s1)N1C(=O)c2ccccc2S1(=O)=O (centres undefined)	0	-35.1	0	0	0	-
